Assay outcomes as filed in PubChem.
Only some compounds are listed: those with a hit (about 6.5% of all), similar ones and a draw of the others.
Vaccinia mCherry – inhibitors of vaccinia virus infection (mCherry reporter signal); Vaccinia virus mCherry reporter infection, fluorescence; Potency, µM (titrated, usually from 36.5 µM), inactives show at the highest dose activity change, negative = inhibition, most hits filed as inhibitors; actives 0.63% (n = 310,000); calls by dose curve; tested in A549 cells; further: potency means the concentration at half of the fitted maximal effect; nearly all actives have a fitted effect of over 35% in size
HCMV inh – inhibitors of human cytomegalovirus. HFF cells, HCMV-luciferase reporter, 72 h; stronger effect = lower value. activity change, negative = inhibition, % at 57.5 µM. actives 4.5% (n = 410,000); in the data active means activity change below about -60%; inconclusive means no clear call, values can overlap the other calls; inactive means above about -39%
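Inhibition of viral replication was scored as loss of reporter luminescence in HFFs infected with HCMV-luciferase (MOI 1 PFU/cell) for 72 h; compounds tested at 2 doses, normalized to buffer and Salinomycin controls.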
LASV entry inh – Lassa virus entry inhibition | Lassa virus pseudotype entry inhibition, cell reporter | Potency, µM (titrated, usually from 37.9 µM), for inactives: at the highest dose activity change, negative = inhibition, usual class: inhibitors | actives 1.2% (n = 300,000) | AID 540256; calls by dose curve; tested in HEK293 cells; further: potency means the concentration at half of the fitted maximal effect; nearly all actives have a fitted effect of over 50% in size
FMDV inh – antivirals against foot and mouth disease virus. FMDV antiviral cell-based qHTS. Potency, µM (doses to about 57.9 µM), for inactives: top-dose activity change, negative = inhibition, actives largely listed as inhibitors. actives 1.2% (n = 410,000). AID 1159524; calls by dose curve; tested in HEK293T cells; further: read-out not given here; potency means the concentration at half of the fitted maximal effect; nearly all actives have a fitted effect of over 45% in size
Vaccinia Venus – inhibitors of vaccinia virus (Venus reporter) | Vaccinia virus Venus reporter expression, fluorescence | Potency, µM (series often up to 36.5 µM), for the others: top-dose activity change, negative = inhibition, hits mostly inhibitors | actives 0.46% (n = 330,000); calls by dose curve; tested in A549 cells; further: potency means the concentration at half of the fitted maximal effect; nearly all actives have a fitted effect of over 30% in size
Marburg entry inh – inhibitors of Marburg virus binding or cell entry | Marburg virus pseudotyped entry inhibition, cell reporter | actives 1.8% (n = 300,000) | Potency, µM (titrated, usually from 37.8 µM), for inactives: at the highest dose activity change, negative = inhibition, hits mostly inhibitors; calls by dose curve; tested in HEK293 cells; further: potency means the concentration at half of the fitted maximal effect
* = called active by the depositor; ! = not confirmed by another sample; [ ] = dose if it differs, or a comment. On the % scale 0 is the no-effect control and ±100 the full control effect.

For CCCCn1nc(C(=O)N(C)C2CCCCC2)c2ccccc2c1=O the results were HCMV inh -106.2* and FMDV inh -15.2%.
CC(C)(C)C(=O)Nc1ccc(NC(=O)C(C)(C)C)cc1 was read as Vaccinia mCherry -3.0%, HCMV inh -84.2*, FMDV inh 16.7% and Vaccinia Venus -9.7%.
For S=c1[nH]nc(C2CCCCC2)n1/N=C/c1ccccc1 the results were HCMV inh 7.9 and FMDV inh -7.1%.
Screening CNC(=O)CN(c1ccc(Oc2ccccc2)cc1)S(=O)(=O)c1ccc(C)cc1 returned Vaccinia mCherry inactive, HCMV inh -2.1, LASV entry inh 7.08µM*, FMDV inh -4.4%, Vaccinia Venus -13.4% and Marburg entry inh -15.5%.
`Cc1nc(NC(=O)C2CC2)sc1C(=O)Nc1ccccc1Cl` gave HCMV inh -104.4* and FMDV inh 84.1%.
For C=CCNC(=O)CN1C(=O)NC(C)(c2ccc(OC)cc2)C1=O (stereo unspecified) the results were Vaccinia mCherry 32.1%, HCMV inh -98.9*, LASV entry inh 23.2%, FMDV inh 3.9%, Vaccinia Venus -2.9% and Marburg entry inh 4.3%[46.1 µM].
For COc1ccc(C(=O)NNC(=O)c2ccc3ccccc3n2)cc1 the results were Vaccinia mCherry 11.2µM*, HCMV inh -88.5*, LASV entry inh inconclusive, FMDV inh -21.4%, Vaccinia Venus inconclusive and Marburg entry inh inconclusive.
For CCCCCc1c(CC)ncn1CCc1ccccc1OC the results were Vaccinia mCherry -17.1%, HCMV inh -110.2*, FMDV inh 39.8µM* and Vaccinia Venus -19.5%.
For Cc1ccc(OCCSc2nc3ccc(NC(=O)c4ccco4)cc3s2)cc1 the results were Vaccinia mCherry -0.2%, HCMV inh -24.2, LASV entry inh -10.6%[46.1 µM], FMDV inh 2.0%, Vaccinia Venus -13.9% and Marburg entry inh 11.6%[46.1 µM].
CCOc1ccc(NC(=O)c2oc3ccccc3c2NC(=O)C(C)Oc2ccccc2)cc1 (stereo unspecified) was read as Vaccinia mCherry inactive, HCMV inh 24.4, LASV entry inh -4.5%[46.1 µM], FMDV inh -7.4%, Vaccinia Venus -8.8% and Marburg entry inh inconclusive.
CCOc1cccc(C2C=C(c3ccc4c(c3)OCO4)NC(c3ccc(Cl)cc3)N2)c1O (stereo unspecified) was read as Vaccinia mCherry -9.0% and Vaccinia Venus -21.1%.
Screening CC1=Nc2ccccc2N=C(NC(=O)CSC(=S)N2CCN(C)CC2)C1c1ccccc1 (stereo unspecified) returned Vaccinia mCherry -24.3%, HCMV inh 99.0, LASV entry inh -14.3%, FMDV inh -16.9%, Vaccinia Venus -8.5% and Marburg entry inh inconclusive.
CCC1=C(O)CC(O)=C(C2NNC(CCC(=O)O)C2C2NC3CCCCC3N2C)C1 (stereo unspecified) was read as Marburg entry inh 5.3%[46.1 µM].
`COCC(=O)Nc1cc(C(=O)N2CCc3c([nH]c4ccccc34)C2)cc2nc(-c3ccccc3)n(C)c12` gave Vaccinia mCherry -11.5%, FMDV inh -14.4% and Vaccinia Venus -6.4%.
For COc1ccc(OC)c(/C=N/NC(=O)c2[nH]ncc2Br)c1 the results were Vaccinia mCherry -15.0%, HCMV inh -22.3, LASV entry inh inconclusive, FMDV inh 11.3%, Vaccinia Venus -16.3% and Marburg entry inh -1.6%.
For Cn1cc(Br)c(C(=O)Nc2sc3c(c2C#N)CCC3)n1 the results were Vaccinia mCherry -12.8%, HCMV inh -3.6, LASV entry inh 10.6%, FMDV inh 45.9%, Vaccinia Venus -7.7% and Marburg entry inh 7.4%.
Cc1c(C#N)c(NC(=O)CCl)n(Cc2cccs2)c1C was read as HCMV inh -92.6* and FMDV inh 20µM*.
CCn1cc(C(=O)NCCc2ccc(Cl)cc2)c(=O)c2cc(S(=O)(=O)N(C)C)ccc21 was read as HCMV inh 37.5 and FMDV inh 0.0%.
CC(=O)/C(=C\c1ccccc1)CC(=O)O was read as Vaccinia mCherry inactive, FMDV inh -13.6% and Vaccinia Venus 0.0%.
Cc1cc2c(cc1S(=O)(=O)NCc1ccccc1)OCC(=O)N2 was read as Vaccinia mCherry -6.8%, HCMV inh -87.2*!, LASV entry inh 7.5%[46.1 µM], FMDV inh 7.2% and Vaccinia Venus -8.8%.
`C=CCn1c(N)c(C(=O)Nc2ccc(C)cc2)sc1=S` gave Vaccinia mCherry inconclusive, HCMV inh -90.7*, FMDV inh 74.0%, Vaccinia Venus -5.9% and Marburg entry inh -2.8%.
`COc1ccc(C2CC(=O)c3cc(-c4nc(-c5cccc([N+](=O)[O-])c5)cs4)c(=O)n(-c4cccc(C)c4)c3C2)cc1` (stereo unspecified) gave Vaccinia mCherry -10.2%, HCMV inh -1.5, LASV entry inh -0.3%[46.1 µM], FMDV inh -17.0%, Vaccinia Venus -8.7% and Marburg entry inh 2.7%[46.1 µM].
For Cc1ccc(C(=O)Nc2ccc(S(=O)(=O)O)c3cc(S(=O)(=O)O)cc(S(=O)(=O)O)c23)cc1NC(=O)c1cccc(NC(=O)Nc2cccc(C(=O)Nc3cc(C(=O)Nc4ccc(S(=O)(=O)O)c5cc(S(=O)(=O)O)cc(S(=O)(=O)O)c45)ccc3C)c2)c1 the results were Vaccinia mCherry -12.5%, LASV entry inh 8.88µM*, FMDV inh -12.5%, Vaccinia Venus -16.6% and Marburg entry inh 3.15µM*.
Screening COc1ccc(NC(=O)Nc2cccc([N+](=O)[O-])c2)cc1Cl returned Vaccinia mCherry inconclusive, HCMV inh -100.0*, LASV entry inh -15.4%, FMDV inh inconclusive, Vaccinia Venus inconclusive and Marburg entry inh inconclusive.
CC(C)(C)c1ccc(-n2ncc3c2CCCC3NC(=O)c2ccncc2)cc1 (stereo unspecified) was read as Vaccinia mCherry inactive, HCMV inh -5.8, LASV entry inh -20.0%, FMDV inh inconclusive, Vaccinia Venus -21.9% and Marburg entry inh -23.7%.
O=C(Nc1ccc(Nc2ccccc2)cc1)Nc1ccccc1Cl was read as HCMV inh inconclusive and FMDV inh 18.7%.
`O=C(CCl)c1ccc(Cc2ncc(C(F)(F)F)cc2Cl)s1` gave HCMV inh 5.9, LASV entry inh -25.9%, FMDV inh 25.1µM*, Vaccinia Venus -12.9% and Marburg entry inh 0.6%[46.1 µM].
C=CCn1c(N)c(C(=O)NCC2CCCO2)sc1=S (stereo unspecified) was read as Vaccinia mCherry -17.4%, HCMV inh -62.1*, LASV entry inh 17.8%, FMDV inh -16.0%, Vaccinia Venus -14.2% and Marburg entry inh -2.4%.
`COC(=O)[C@@H]1C[C@@]2(O)[C@@H](O)[C@@H](O)[C@@H](O)C[C@H]2N1Cc1cc(OC)cc(OC)c1` gave Vaccinia mCherry inactive, HCMV inh -99.6*, FMDV inh 15.7% and Vaccinia Venus -11.8%.
`COc1ccc(-c2cc3c(c4c2ccn4C)C2CCC3C2)cc1OC` (stereo unspecified) gave Vaccinia mCherry 14.9%, HCMV inh -60.1*, FMDV inh -21.6%, Vaccinia Venus -12.0% and Marburg entry inh inconclusive.
COc1ccc(NC(=O)/C=C\C(=O)N(c2ccc(C(C)C)cc2)C(C(=O)NCc2ccco2)c2ccc(C)cc2)cc1 (stereo unspecified) was read as Vaccinia mCherry inconclusive, HCMV inh -11.0, LASV entry inh -36.2%[46.1 µM], FMDV inh -17.8% and Vaccinia Venus inconclusive.
Screening Cc1cccc(C(=O)N2CCC(=O)N(C(COCc3ccccc3)Cc3ccccc3)CC2)c1 (stereo unspecified) returned Vaccinia mCherry -23.3%, HCMV inh -19.6, LASV entry inh 5.8µM*, FMDV inh 0.0%, Vaccinia Venus -19.2% and Marburg entry inh 1.3%.
For C=CCNc1nc2c(c(=O)n(C)c(=O)n2C)n1Cc1ccc(F)cc1 the results were Vaccinia mCherry -11.3%, HCMV inh -78.9*, FMDV inh inconclusive and Vaccinia Venus -26.7%.
ON=C1c2ccccc2-c2ccccc21 was read as HCMV inh 43.3 and FMDV inh 11.2%.
